{"source": "the antibiotic and cytotoxicity screens of Wong et al. (2023)", "note": "The whole screen tested about 39,000 compounds, of which about 3,300 (8.5%) were called active. Many of the other results were omitted from the sample, so actives are more common in it than they were."}
{"test_system": "HepG2", "assay": "cytotoxicity call (relative viability < 0.9)", "conditions": "10 µM"}
{"compound": "CN1C(=O)c2cc(NC(=O)Cc3cccs3)ccc2OC[C@H]2O[C@@H](CC(=O)NCc3ccc(-c4ccccc4)cc3)CC[C@@H]21", "cytotoxicity call": "inactive"}
{"compound": "C[C@@H]1CN([C@@H](C)CO)C(=O)c2c(c3ccccc3n2C)-c2ccccc2CO[C@H]1CN(C)Cc1ccccc1", "cytotoxicity call": "active"}
{"compound": "CNC[C@H]1OCCCC[C@@H](C)Oc2ccc(NC(=O)Nc3ccc(C(F)(F)F)cc3)cc2C(=O)N([C@@H](C)CO)C[C@H]1C", "cytotoxicity call": "inactive"}
{"compound": "C#CCN([C@H](/C=C/C1CC1)[C@@H](O)CCn1cc(-c2ccc(C(=O)NO)s2)nn1)[C@@H](Cc1ccccc1)C(=O)OC", "cytotoxicity call": "inactive"}
{"compound": "C[C@H](CO)N1C[C@H](C)[C@H](CN(C)CC2CC2)OCCCC[C@H](C)Oc2ccc(NC(=O)CCC(F)(F)F)cc2C1=O", "cytotoxicity call": "inactive"}
{"compound": "COc1ccccc1CN1C(=O)c2ccccc2[C@](Cc2ccccc2I)(C(=O)NCCCN(C)C)[C@@H]1c1ccc(CO)cc1", "cytotoxicity call": "active"}
{"compound": "C[C@@H]1CN([C@H](C)CO)C(=O)c2cc(C#Cc3cccc(F)c3)cnc2O[C@@H]1CN(C)C(=O)C1CCOCC1", "cytotoxicity call": "inactive"}
{"compound": "COc1ccc(CN(C)C[C@H]2OCCCC[C@@H](C)Oc3ccc(NC(=O)Nc4ccc5c(c4)OCO5)cc3C(=O)N([C@@H](C)CO)C[C@H]2C)cc1", "cytotoxicity call": "inactive"}
{"compound": "C[C@H]1CN([C@@H](C)CO)C(=O)c2cccc(NC(=O)c3ccc(-c4nccs4)cc3)c2O[C@@H]1CN(C)Cc1ccc2c(c1)OCO2", "cytotoxicity call": "inactive"}
{"compound": "Cc1noc(C)c1NC(=O)Nc1cccc2c1O[C@@H](CN(C)Cc1ccc(Cl)c(Cl)c1)[C@@H](C)CN([C@H](C)CO)C2=O", "cytotoxicity call": "inactive"}
{"compound": "C[C@H](CO)N1C[C@H](C)[C@H](CN(C)Cc2ccc(Cl)c(Cl)c2)OCCCC[C@H](C)Oc2ccc(NC(=O)Nc3ccccc3)cc2C1=O", "cytotoxicity call": "inactive"}
{"compound": "C[C@@H]1CN([C@@H](C)CO)C(=O)c2cc(NS(=O)(=O)c3ccccc3)ccc2O[C@@H](C)CCCCO[C@@H]1CN(C)Cc1ccccc1", "cytotoxicity call": "inactive"}
{"compound": "Cc1noc(C)c1NC(=O)Nc1ccc2c(c1)C(=O)N([C@@H](C)CO)C[C@H](C)[C@@H](CN(C)C(=O)Nc1ccc(F)cc1)OCCCC[C@@H](C)O2", "cytotoxicity call": "inactive"}
{"compound": "C[C@@H]1CCCCO[C@H](CN(C)Cc2ccccc2)[C@@H](C)CN([C@@H](C)CO)C(=O)c2cc(NC(=O)CCCCCC(=O)Nc3ccccc3N)ccc2O1", "cytotoxicity call": "inactive"}
{"compound": "O=C(C[C@@H]1CC[C@H](NC(=O)CN2CCOCC2)[C@H](CO)O1)NCc1cccc(F)c1", "cytotoxicity call": "inactive"}
{"compound": "CN1C(=O)c2cc(NC(=O)c3ccc(F)c(F)c3)ccc2OC[C@H]2O[C@@H](CC(=O)N3CCOCC3)CC[C@@H]21", "cytotoxicity call": "inactive"}
{"compound": "CN1C(=O)c2cc(NS(=O)(=O)c3ccc(F)cc3)ccc2OC[C@H]2O[C@@H](CC(=O)Nc3cccc4ccccc34)CC[C@@H]21", "cytotoxicity call": "inactive"}
{"compound": "C[C@H]1CN([C@@H](C)CO)C(=O)c2c(c3ccccc3n2C)-c2ccccc2CO[C@H]1CN(C)Cc1ccc2c(c1)OCCN2C", "cytotoxicity call": "inactive"}
{"compound": "COC(=O)C1C(O)CCC2CN3CCc4c([nH]c5ccccc45)C3CC21.Cl", "note": "(centres undefined)", "cytotoxicity call": "inactive"}
{"compound": "CO[C@@]1(C2=NCCN2)COc2ccccc2O1", "cytotoxicity call": "inactive"}
{"compound": "Cc1noc(C)c1NC(=O)Nc1ccc2c(c1)C(=O)N([C@@H](C)CO)C[C@@H](C)[C@H](CN(C)C(=O)Nc1ccc3c(c1)OCO3)OCCCC[C@H](C)O2", "cytotoxicity call": "inactive"}
{"compound": "C[C@H](CO)N1C[C@H](C)[C@@H](CN(C)C(=O)NC2CCCCC2)OCCCC[C@H](C)Oc2ccc(NC(=O)c3ccccc3)cc2C1=O", "cytotoxicity call": "active"}
{"compound": "Cc1noc(C)c1S(=O)(=O)Nc1ccc2c(c1)C(=O)N([C@@H](C)CO)C[C@H](C)[C@@H](CN(C)CC1CCCCC1)OCCCC[C@@H](C)O2", "cytotoxicity call": "inactive"}
{"compound": "C[C@H](CO)N1C[C@H](C)[C@H](CN(C)Cc2ccc(Oc3ccccc3)cc2)Oc2ccc(NC(=O)CCCN(C)C)cc2C1=O", "cytotoxicity call": "active"}
{"compound": "COc1ccc(NC(=O)Nc2cccc3c2O[C@H](CN(C)Cc2ccc(-c4ccccc4)cc2)[C@@H](C)CN([C@@H](C)CO)C3=O)cc1", "cytotoxicity call": "active"}
{"compound": "COc1ccc(NC(=O)Nc2ccc3c(c2)C(=O)N([C@@H](C)CO)C[C@H](C)[C@H](CN(C)C(=O)Nc2ccc(C(F)(F)F)cc2)OCCCC[C@H](C)O3)cc1", "cytotoxicity call": "inactive"}
{"compound": "COc1ccc(C#Cc2cnc3c(c2)C(=O)N([C@H](C)CO)C[C@H](C)[C@H](CN(C)S(=O)(=O)c2ccc(C)cc2)O3)cc1OC", "cytotoxicity call": "inactive"}
{"compound": "CS(=O)(=O)c1ncc(Cl)c(C(=O)NCCc2ccc(S(N)(=O)=O)cc2)n1", "cytotoxicity call": "inactive"}
{"compound": "C[C@H]1CN([C@@H](C)CO)C(=O)c2cc(NC(=O)Cn3cnnn3)ccc2O[C@@H]1CN(C)Cc1ccc(C(=O)Nc2ccccc2N)cc1", "cytotoxicity call": "inactive"}
{"compound": "C[C@H](CO)N1C[C@H](C)[C@@H](CN(C)C(=O)Nc2ccc(F)cc2)Oc2ccc(NC(=O)Nc3ccc(C(F)(F)F)cc3)cc2C1=O", "cytotoxicity call": "inactive"}
{"compound": "O=C(C[C@@H]1CC[C@@H]2[C@H](COC[C@@H](O)CN2C(=O)Nc2ccc(Cl)c(Cl)c2)O1)NCc1ccc(Cl)c(Cl)c1", "cytotoxicity call": "inactive"}
{"compound": "COC(=O)[C@H]1c2cc3c(c(O)c2[C@@H](O[C@@H]2O[C@H](C)[C@H](OC)[C@](C)(OC)[C@@H]2OC)C[C@@]1(C)O)C(=O)c1c(O)cc2c(c1C3=O)O[C@H]1O[C@@]2(C)[C@@H](O)[C@H](N(C)C)[C@@H]1O", "cytotoxicity call": "active"}
{"compound": "COc1ccc(S(=O)(=O)Nc2ccc3c(c2)C(=O)N([C@@H](C)CO)C[C@H](C)[C@H](CN(C)Cc2ccc(Cl)c(Cl)c2)O3)cc1", "cytotoxicity call": "inactive"}
{"compound": "C[C@@H]1CCCCO[C@H](CN(C)C(=O)Nc2ccc(F)cc2)[C@H](C)CN([C@@H](C)CO)C(=O)c2cc(NC(=O)c3ccncc3)ccc2O1", "cytotoxicity call": "inactive"}
{"compound": "CC(C)(C)Nc1nc(=O)[nH]c(=O)[nH]1", "cytotoxicity call": "inactive"}
{"compound": "CO[C@H](CN(C)C(=O)C1CCOCC1)[C@@H](C)CN(C(=O)Nc1ccc(C(F)(F)F)cc1)[C@@H](C)CO", "cytotoxicity call": "inactive"}
{"compound": "O=C1N[C@@H]2[C@@H](O)[C@@H](O)[C@H](O)[C@@H](CO)N2C1=O", "cytotoxicity call": "inactive"}
{"compound": "CC(C)NCC(O)COc1cccc2[nH]c3ccccc3c12", "note": "(centres undefined)", "cytotoxicity call": "active"}
{"compound": "C[C@@H]1CN([C@H](C)CO)C(=O)Cc2cc(NC(=O)Cc3ccccc3)ccc2O[C@H]1CN(C)C(=O)Nc1ccc(C(F)(F)F)cc1", "cytotoxicity call": "inactive"}
{"compound": "C[C@@H]1CCCCO[C@@H](CN(C)C)[C@H](C)CN([C@H](C)CO)C(=O)c2cc(NC(=O)CCCCCC(=O)Nc3ccccc3N)ccc2O1", "cytotoxicity call": "inactive"}
{"compound": "C[C@@H]1CN([C@@H](C)CO)C(=O)c2cc(Br)cnc2O[C@@H]1CN(C)S(=O)(=O)c1ccc(F)cc1", "cytotoxicity call": "inactive"}
{"compound": "C[C@H]1CN([C@@H](C)CO)C(=O)c2cc(NC(=O)Nc3ccc(C(F)(F)F)cc3)ccc2O[C@H]1CN(C)Cc1ccncc1", "cytotoxicity call": "inactive"}
{"compound": "C[C@@H]1CN([C@H](C)CO)C(=O)c2cc(NC(=O)NC3CCCCC3)ccc2O[C@H]1CN(C)C(=O)Nc1cccc2ccccc12", "cytotoxicity call": "inactive"}
{"compound": "C[C@@H]1CN([C@@H](C)CO)C(=O)Cc2cc(NC(=O)C3CCCCC3)ccc2O[C@H]1CN(C)Cc1ccc(-c2ccccc2)cc1", "cytotoxicity call": "inactive"}
{"compound": "C[C@@H]1CN([C@H](C)CO)C(=O)c2cc(NC(=O)Nc3ccc(C(F)(F)F)cc3)ccc2O[C@H]1CN(C)Cc1ccc(Oc2ccccc2)cc1", "cytotoxicity call": "inactive"}
{"compound": "Cn1c(CNc2ccccc2)cc(=O)n(C)c1=O", "cytotoxicity call": "inactive"}
{"compound": "Cc1ccc(CCSc2ccc(Cl)c(Cl)c2)cn1", "cytotoxicity call": "active"}
{"compound": "CO[C@@H]1CN(C)C(=O)c2cc(NC(=O)Nc3cccc(F)c3)ccc2OC[C@@H](C)N(C(=O)Nc2c(C)noc2C)C[C@H]1C", "cytotoxicity call": "inactive"}
{"compound": "Br.Cc1ccc(Sc2ccccc2N2CCNCC2)c(C)c1", "cytotoxicity call": "active"}
{"compound": "C[C@@H]1CN([C@@H](C)CO)C(=O)c2cc(NC(=O)Nc3cccc4ccccc34)ccc2O[C@@H]1CN(C)Cc1ccc(Oc2ccccc2)cc1", "cytotoxicity call": "active"}
{"compound": "Nc1cc(=O)nc(C(F)(F)F)[nH]1", "cytotoxicity call": "inactive"}
{"compound": "C[C@@H]1CCCCO[C@H](CN(C)Cc2ccccc2)[C@H](C)CN([C@@H](C)CO)C(=O)c2cc(NC(=O)Nc3cccc4ccccc34)ccc2O1", "cytotoxicity call": "active"}
{"compound": "C[C@H](NC(=O)C[C@@H]1C[C@H]2c3cc(NC(=O)Nc4ccc(C(F)(F)F)cc4)ccc3O[C@H]2[C@@H](CO)O1)c1ccccc1", "cytotoxicity call": "inactive"}
{"compound": "COc1cccc(NC(=O)N(C)C[C@H]2Oc3cc(C#CC4(O)CCCC4)ccc3S(=O)(=O)N([C@H](C)CO)C[C@@H]2C)c1", "cytotoxicity call": "inactive"}
{"compound": "COc1cccc(NC(=O)N(C)C[C@H]2Oc3cc(C#CC4(O)CCCC4)ccc3S(=O)(=O)N([C@H](C)CO)C[C@H]2C)c1", "cytotoxicity call": "active"}
{"compound": "C[C@@H]1CCCCO[C@@H](CN(C)Cc2ccc(Cl)c(Cl)c2)[C@@H](C)CN([C@@H](C)CO)C(=O)c2cc(NC(=O)Nc3ccc(C(F)(F)F)cc3)ccc2O1", "cytotoxicity call": "inactive"}
{"compound": "COc1cccc(NC(=O)N[C@@H]2C=C[C@@H](CC(=O)N3CCOCC3)O[C@@H]2CO)c1", "cytotoxicity call": "inactive"}
{"compound": "COc1ccc(S(=O)(=O)N(C)C[C@@H]2Oc3ccc(NS(=O)(=O)c4ccccc4)cc3C(=O)N([C@@H](C)CO)C[C@@H]2C)cc1", "cytotoxicity call": "inactive"}
{"compound": "COCC(=O)N1C[C@@H](C)[C@H](OC)CN(C)C(=O)c2ccc(NC(=O)c3ccc(F)cc3)cc2OC[C@H]1C", "cytotoxicity call": "inactive"}
{"compound": "C[C@@H]1CN([C@@H](C)CO)C(=O)Cc2cc(NS(=O)(=O)c3ccccc3)ccc2O[C@H]1CN(C)Cc1ccc(Oc2ccccc2)cc1", "cytotoxicity call": "inactive"}
{"compound": "C[C@H]1CN([C@@H](C)CO)C(=O)c2cccc(NC(=O)Nc3ccc(F)cc3)c2O[C@H]1CN(C)Cc1ccc(-c2ccccc2)cc1", "cytotoxicity call": "inactive"}
{"compound": "C[C@@H]1CCCCO[C@H](CN(C)Cc2ccc3c(c2)OCO3)[C@H](C)CN([C@H](C)CO)C(=O)c2cc(NC(=O)C3CCCCC3)ccc2O1", "cytotoxicity call": "active"}
{"compound": "C[C@@H]1CN([C@H](C)CO)C(=O)Cc2cc(NC(=O)Nc3ccc(F)cc3)ccc2O[C@@H]1CN(C)CC1CCCCC1", "cytotoxicity call": "active"}
{"compound": "C[C@@H]1CN([C@H](C)CO)C(=O)Cc2cc(NS(=O)(=O)c3ccccc3)ccc2O[C@@H]1CN(C)S(=O)(=O)c1cccs1", "cytotoxicity call": "inactive"}
